In paper PMC11062922 (Nature Chemical Biology, 2023) one finds potency estimated from few doses data, which are given here for five molecules.

Like-named read-outs stand apart in the source and are kept apart here.

Holding throughout (set-up): species or system human, MV4-11 + K-562 + COLO205 + SK-N-BE2 + OVCAR-8
Experiment [1] has as its system ATM. To be noted: read-out: apparent Kd, n = 1.
In experiment [2] the test system is EPHB2. To be noted: read-out: apparent Kd; compound concentrations: 100 nM and 1000 nM (sheet 'Samples'), CATDS: 5.4073383937865198E-2; n = 1.
For experiment [3], the system named is EPHB4. To be noted: read-out: apparent Kd; compound concentrations: 100 nM and 1000 nM (sheet 'Samples'), CATDS: 6.1726409917068299E-2; n = 1.
Experiment [4] relates to ERCC2. The following applies: read-out: apparent Kd; compound concentrations: 100 nM and 1000 nM (sheet 'Samples'), CATDS: 5.5764348636942303E-2; n = 1.
Experiment [5] has as its system GAK. The following applies: read-out: apparent Kd; compound concentrations: 100 nM and 1000 nM (sheet 'Samples'), CATDS: 5.4131734373928597E-2; n = 1.
Experiment [6] deals with MAPK11. To be noted: read-out: apparent Kd; compound concentrations: 100 nM and 1000 nM (sheet 'Samples'), CATDS: 5.3024764927667702E-2; n = 1.
For experiment [7], the system named is MAPK9. To be noted: read-out: apparent Kd; compound concentrations: 100 nM and 1000 nM (sheet 'Samples'), CATDS: 4.8598107075800298E-2; n = 1.
For experiment [8], the system named is PIK3CD. The following applies: read-out: apparent Kd, n = 1.
For experiment [9], the system named is PRKAG1. The following applies: read-out: apparent Kd; compound concentrations: 100 nM and 1000 nM (sheet 'Samples'), CATDS: 0.16537945718140701; n = 1.
Experiment [10] deals with PRKCQ. The following applies: read-out: apparent Kd; compound concentrations: 100 nM and 1000 nM (sheet 'Samples'), CATDS: 0.173893551056024; n = 1.
The subject of experiment [11] is RPS6KA6. The following applies: read-out: apparent Kd; compound concentrations: 100 nM and 1000 nM (sheet 'Samples'), CATDS: 5.8254455151346002E-2; n = 1.
In experiment [12] the test system is SRC. To be noted: read-out: apparent Kd; compound concentrations: 100 nM and 1000 nM (sheet 'Samples'), CATDS: 5.8386134416648999E-2; n = 1.
Experiment [13] concerns TNK1. The following applies: read-out: apparent Kd; compound concentrations: 100 nM and 1000 nM (sheet 'Samples'), CATDS: 8.7272147556640506E-2; n = 1.
Experiment [14] concerns TNK2. The following applies: read-out: apparent Kd; compound concentrations: 100 nM and 1000 nM (sheet 'Samples'), CATDS: 6.9926040964812697E-2; n = 1.
The test system of experiment [15] is MAP3K1. To be noted: read-out: apparent Kd; compound concentrations:100 nM and 1000 nM (sheet 'Samples'); n = 1.
In experiment [16] the test system is NUAK2. The following applies: read-out: apparent Kd; compound concentrations:100 nM and 1000 nM (sheet 'Samples'); n = 1.
The test system of experiment [17] is PLK1. To be noted: read-out: apparent Kd, compound concentrations: 100 nM and 1000 nM (sheet 'Samples'), n = 1.
The subject of experiment [18] is AKT3. The following applies: read-out: apparent Kd; compound concentrations:100 nM and 1000 nM (sheet 'Samples'); n = 1.
Experiment [19] has as its system GSK3A. To be noted: read-out: apparent Kd, n = 1.
Experiment [20] relates to GSK3B. The following applies: read-out: apparent Kd, n = 1.
The subject of experiment [21] is MAP2K2. To be noted: read-out: apparent Kd; compound concentrations:100 nM and 1000 nM (sheet 'Samples'); n = 1.
Experiment [22] deals with SKIV2L2. The following applies: read-out: apparent Kd; compound concentrations:100 nM and 1000 nM (sheet 'Samples'); n = 1.
The subject of experiment [23] is PIK3CA. To be noted: read-out: apparent Kd, compound concentrations: 100 nM and 1000 nM (sheet 'Samples'), n = 1.
Experiment [24] has as its system FECH. To be noted: read-out: apparent Kd; compound concentrations: 100 nM and 1000 nM (sheet 'Samples'), CATDS: 0.190744919400651; n = 1.
Experiment [25] deals with PRKACG. To be noted: read-out: apparent Kd; compound concentrations: 100 nM and 1000 nM (sheet 'Samples'), CATDS: 0.152371623335085; n = 1.
Where [26] appears, read: compound concentrations:100 nM and 1000 nM (sheet 'Samples').

Consider `CC(C)(O)CCc1cccc(C(=O)c2cnn(-c3ccc(F)cc3)c2N)c1` [RO3200935-000], for which the potency estimated from few doses in experiment [1] (compound concentrations: 100 nM and 1000 nM (sheet 'Samples'), CATDS: 0.124711216224064) is 182 nM; in [2], 1310 nM; in experiment [3], 862 nM; in [4] it was 1180 nM; in experiment [5], 1300 nM; in experiment [6] it was 1400 nM. In addition, the potency estimated from few doses in [7] was 1970 nM; in [8] (compound concentrations: 100 nM and 1000 nM (sheet 'Samples'), CATDS: 0.17871618509773601), 101 nM; in experiment [9] it was 114 nM; in experiment [10] it was 105 nM; in experiment [11], 1020 nM; in experiment [12], 1020 nM. The values for the potency estimated from few doses in [13] and in [14] were 366 nM and 615 nM, respectively.
For the molecule `C[C@@H](Oc1cc(-n2cnc3ccc(CN4CCN(C)CC4)cc32)sc1C(N)=O)c1ccccc1C(F)(F)F` [GSK461364], the potency estimated from few doses was 264 nM in experiment [1] (setting [26]); 102 nM in [15]; 1280 nM in [16]; 214 nM in experiment [8] (setting [26]); 42.1 nM in experiment [17] (CATDS: 0.443689991043278).
On to `O=C1NC(=O)C(c2ccc(Cl)cc2)=C1Nc1ccc(Cl)c(C(=O)O)c1` [SB-360741], for which the potency estimated from few doses in experiment [18] is 1530 nM; in [19] (setting [26]), 601 nM; in [20] (setting [26]), 1310 nM; in [21], 140 nM; in experiment [22], 1360 nM.
On to `Cc1c(C2=C(c3cn(C)c4ccccc34)C(=O)NC2=O)c2ccccc2n1C` [RO0317777-000], for which the potency estimated from few doses is 20.1 nM in [1] (compound concentrations: 100 nM and 1000 nM (sheet 'Samples'), CATDS: 0.73643038354307599); 343 nM in experiment [19] (compound concentrations: 100 nM and 1000 nM (sheet 'Samples'), CATDS: 0.20080889855539999); 397 nM in experiment [20] (compound concentrations: 100 nM and 1000 nM (sheet 'Samples'), CATDS: 0.19196654372997399); 247 nM in experiment [23] (CATDS: 0.224567790498646).
As for `COc1cccc(COc2cc(-n3cnc4ccccc43)sc2C(N)=O)c1` [GW804482X], the potency estimated from few doses in experiment [1] (compound concentrations: 100 nM and 1000 nM (sheet 'Samples'), CATDS: 0.32091008376932201) was 210 nM; in experiment [24], 558 nM; in [23] (CATDS: 0.27121911823644002), 277 nM; in experiment [17] (CATDS: 0.15646266136602699) it was 938 nM; in experiment [25], 1020 nM.
